This is an account of results in PubChem BioAssay AID463173 (ICCB-Longwood Screening Facility, Harvard Medical School, 2010).

In all, about 52,000 compounds went through this assay and about 1,700 (3.3%) were called active. This excerpt belongs to a sample that is enriched for actives. Unmarked numbers belong to inactive results. Cut-off read from the data, not from the text of the source: active = survival mostly below about 52% (no sharp cut-off); inactive = mostly above about 56%.

The experiment relates to Wild type. The experiment can be described thus: S. aureus survival, RN4220 and DeltatarO strains – OD600, teichoic acid synthesis inhibitors, primary screen (AID 463173). To be noted: S. aureus RN4220 wild type/DeltatarO growth, OD600, 18 h, stronger effect = lower value, screened at 18.75 µg/mL (by protocol).
With `CCCCCNC(=O)CCCCCn1c(=O)[nH]c2ccsc2c1=O`, the survival was 62%.

As for `Cc1ccc2nc(Nc3ccc(Br)cc3)nc(-c3ccccc3)c2c1`, the survival was 56%.

On to `CC(=O)c1cc2c(cc1N/C(=N/S(=O)(=O)c1ccc(C)cc1)c1ccccc1)OCO2`, for which the survival is 88%.

As for `COC(=O)c1c(NC(=O)COc2cc(C)c(Cl)c(C)c2)sc2c1CCCC2`, the survival was 140%.

`CC1Cc2ccccc2N1C(=O)c1nc2ccccc2s1` (stereo not given): the survival was 113%.

Take `CC(C)CN(CCNC(=O)c1cn(C)c2ccc(S(=O)(=O)N3CCOCC3)cc2c1=O)CC(C)C`: the survival is 82%.

Consider `O=C(Cc1cccs1)NC1CC(=O)N(c2ccc(F)cc2)C1` (stereo not given), for which the survival was 95%.

With `COc1ccc(CNC(=O)CCn2nc(C)c3c(C)n(-c4ccccc4)nc3c2=O)cc1OC`, the survival is -2% (active).

For the compound `CCCN(C(=O)c1c(C)oc2ncnc(N3CCOCC3)c12)c1ccc(Cl)c(Cl)c1`, the survival is 74%.

Regarding `Cn1c(Cc2cccs2)nnc1SCC(=O)N1CCCc2ccccc21`, the survival is 109%.

For `COc1ccc(C)c2sc(N3CCN(C(=O)c4ccco4)CC3)nc12`, the survival is -1% (active).

Turning to `COc1ccc(CNC(=O)c2cnn(-c3ccccc3)c2-n2cccc2)cc1OC`, the survival is 126%.

For the compound `Cc1cc(C)c(NC(=O)CSc2ccnc(=O)[nH]2)c(C)c1`, the survival was 74%.

Turning to `CCn1c2ccccc2c2cc(NC(=O)COC)ccc21`, the survival is 108%.

Take `CCc1cccc(NC(=O)CN(c2ccc(C)c(C)c2)S(=O)(=O)c2ccsc2C(=O)OC)c1`: the survival is -6% (active).

As to `CCCc1cc(=O)[nH]c(SCc2nc(-c3ccccc3)no2)n1`, the survival is -2% (active).

For `CN(C)c1ccc(NC(=O)CSC2=Nc3ccccc3C3=NC(CC(=O)NCc4ccc5c(c4)OCO5)C(=O)N23)cc1` (stereo not given), the survival was 124%.

Regarding `COc1ccc(/C=C\c2onc(C)c2S(=O)(=O)N2CCC(C(=O)Nc3ccc(C)c(F)c3)CC2)cc1`, the survival was 93%.

Take `CCCOc1ccc(CNC(=O)c2ccc(-n3c(C)cc4c3CCC(C)C4)cc2)cc1` (stereo not given): the survival was 113%.

Turning to `COc1cccc(Cn2c(=O)n(-c3cccc(Cl)c3C)c(=O)c3c4c(sc32)CN(C(C)=O)CC4)c1`, the survival is 75%.

On to `Cc1ccc(CNC(=O)C(CC(C)C)N2Cc3ccccc3C2=O)cc1` (stereo not given), for which the survival is 136%.

Take `CCN(C(=O)Cn1c(C(=O)OC)cc2sccc21)c1cccc(C)c1`: the survival is 73%.

As to `Cc1ccc(CN2CCC(CNc3ncnc4onc(-c5ccc(Cl)cc5)c34)CC2)cc1`, the survival was 77%.

With `CCc1ccc(NS(=O)(=O)c2ccc(C(=O)N(C)C)s2)cc1`, the survival is 64%.

In the case of `CCOC(=O)c1cnc2ccc(OCC)cc2c1NCCN(C)C`, the survival was 103%.
